Measured values as given in PubChem BioAssay (Tox21).
Results filed as inconclusive are left out. Where a call stands in place of a potency, no number is given. Activity calls are given as the source filed them. Calls come from the whole dose curve; as a rule, active = well fitted activation curve with a large enough effect in the signal ratio in the repeat runs (not every such curve was filed as active); inconclusive = weak or mixed curves; inactive = flat fitted curve, though single readings scatter; the % refers to the signal ratio.

Test: p53 small molecule agonists, cell-based qHTS assay (AID 1963582)
Conditions: HCT-116 p53RE-bla reporter, beta-lactamase FRET ratio, 16 h; series mostly up to 66 µM; activation: at the top concentration
Source text: National Center for Advancing Translational Sciences [NCATS]
Division of Preclinical Innovation [DPI]
U.S. Environmental Protection Agency [EPA]
National Institutes of Environmental Health Sciences [NIEHS]
National Toxicology Program [NTP]
U.S. Food and Drug Administration [FDA]
p53, a tumor suppressor protein, is activated following cellular insult, including DNA damage and other cellular stresses. The activation of p53 regulates cell fate by inducing DNA repair, cell cycle arrest, apoptosis, or cellular senescence. The activation of p53, therefore, is a good indicator of DNA damage and other cellular stresses. […] The activation of the reporter gene under culture conditions can be detected by fluorescence intensity. This cell line was used to screen the Tox21 10K compound library in a 1536-well plate format and to identify agonists that activate the p53 signaling pathway.
Tox21 Assay Protocol Summary:
The p53RE-bla cells were dispensed at 4,000 cells/5 ul/well in 1536-well black wall/clear bottom plates using a Multidrop dispenser. After the assay plates were incubated at a 37 C/5% CO2 incubator for 5 hours, 23 nL of compounds dissolved in DMSO, positive controls or DMSO only was transferred to the assay plate by a pin tool. The plates were incubated at 37 C for 16 hours. After 1 uL of LiveBLAzerTM B/G FRET substrate was added using a Flying Reagent Dispenser, the plates were incubated at room temperature for 2 hours, and fluorescence intensity was measured by an Envision plate reader.

Compound | activation | Potency
CCCCCCCC(=O)O | 0.166% (inactive) | –
C=CC[N+](C)(C)CC=C | – | inactive
CC(=O)c1ccc(O)cc1 | – | inactive
NCCCCCCN | – | inactive
N[C@@H](Cc1cc(I)c(Oc2ccc(O)c(I)c2)c(I)c1)C(=O)O | -3.52% (inactive) | –
CCCCC(CC)COC(=O)CS (stereo not given) | – | inactive
Nc1ccn([C@H]2CC[C@@H](CO)O2)c(=O)n1 | – | inactive
CCCCOC(=O)COc1ccc(Cl)cc1Cl | – | inactive
c1ccc(Oc2ccccc2)cc1 | – | inactive
CC1CCC2CC1C2(C)C (stereo not given) | – | inactive
O=c1c(-c2ccc(O)cc2)coc2cc(O)cc(O)c12 | 6.58% [at 30.3 µM] (inactive) | –
O=C(CC(C(=O)OC1CCCCC1)S(=O)(=O)O)OC1CCCCC1 (stereo not given) | – | inactive
COc1ccc(O)cc1 | – | inactive
CCOC(=O)C1OC1c1ccccc1 (stereo not given) | – | inactive
CN(C)C=O | – | inactive
CC1(C)NC(=O)NC1=O | – | inactive
CC(=O)CCc1ccccc1 | – | inactive
C#C[C@]1(O)CC[C@H]2[C@@H]3CCC4=CC(=O)CC[C@@H]4[C@H]3CC[C@@]21CC | – | inactive
CC(=O)N[C@@H](CS)C(=O)O | – | inactive
Nc1ccc(S(N)(=O)=O)cc1 | – | inactive

Compound | activation | Potency
CCCCCCCCCCO | – | inactive
Cc1ccc(S(=O)(=O)O)cc1C | – | inactive
CC1(C)[C@@H](O[C@H]2O[C@H](C(=O)O)[C@@H](O)[C@H](O)[C@H]2O[C@@H]2O[C@H](C(=O)O)[C@@H](O)[C@H](O)[C@H]2O)CC[C@]2(C)[C@H]3C(=O)C=C4[C@@H]5C[C@@](C)(C(=O)O)CC[C@]5(C)CC[C@@]4(C)[C@]3(C)CC[C@@H]12 | – | inactive
COC(=O)CCCCC(=O)OC | – | inactive
CC(=O)Oc1ccccc1C(=O)O | – | inactive
C[N+](C)(C)CCCCCC[N+](C)(C)C | – | inactive
c1ccc2c(c1)Cc1ccccc1-2 | – | inactive
NS(=O)(=O)c1cc2c(cc1Cl)NCNS2(=O)=O | – | inactive
Cc1cccc(C(=O)O)c1 | – | inactive
COc1ccc(C)cc1N | 0.77% (inactive) | –
Cc1ccc(C(C)C)cc1 | – | inactive
CCOC(=O)c1ccc(O)cc1 | – | inactive
[O-]/[N+](=N\O)c1ccccc1 | – | inactive
O=c1[nH]nnc2ccccc12 | – | inactive
Brc1ccc(Br)c(Br)c1 | – | inactive
CCc1nc(N)nc(N)c1-c1ccc(Cl)cc1 | 11.2% [at 30.3 µM] (inactive) | –
CC(C)CC(=O)CC(C)C | – | inactive
CC(=O)CCC=C(C)C | – | inactive
NCCS(=O)(=O)O | – | inactive
O=C(OCC1CCC2OC2C1)C1CCC2OC2C1 (stereo not given) | – | inactive
